Data reported in PubChem BioAssay (Tox21).
“And” between values parts separate entries of the source, which are not always exact repeats. Equal values may be shown once. Inconclusive results are not listed. Some compounds were tested as several samples or in several runs, with calls that do not always agree. The source made the active and inactive calls. Unless noted, calls follow the shape of the dose curve; as a rule, active = well fitted curve in the direction sought with a large enough effect in the repeat runs; inconclusive = weak or mixed curves; inactive = no such curve, though single readings can be large; an effect the other way counts as inactive or inconclusive.

Columns and labels:
[1] = qHTS assay to identify small molecule antagonists of the thyroid receptor (TR) signaling pathway (AID 743065); also: nearly all actives have a fitted effect of over 55% in size; also: potency is read from the fitted curve at half-maximal effect
Procedure, shortened: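 GH3.TRE-Luc rat pituitary cells carrying two TR response elements driving luciferase were plated for 4 h, given compound plus 1 nM T3 (final), and incubated 23.5 h at 37 C. ONE-Glo luminescence measured reporter inhibition; CellTiter-Fluor fluorescence tracked cytotoxicity.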

[2] = system: thyroid hormone receptor (rat, GH3 cells); assay: qHTS assay to identify small molecule agonists of the thyroid receptor (TR) signaling pathway (AID 743066; calls by dose curve)
[3] = target: Estrogen receptor (Homo sapiens) (UniProt P03372); assay: qHTS assay to identify small molecule antagonists of the estrogen receptor alpha (ER-alpha) signaling pathway (AID 743069; active = well fitted curve in the direction sought with a large enough effect in the signal ratio in the repeat runs, not every such curve was filed as active; the % refers to the signal ratio)
Procedure, shortened: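 Screening used a UAS-driven beta-lactamase reporter integrated into HEK293 cells expressing ER-alpha, stimulated with 17beta-estradiol alongside test compounds over 18 hr at 37C; signal came from LiveBLAzer B/G FRET fluorescence.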

[4] = qHTS assay to identify small molecule antagonists of the estrogen receptor alpha (ER-alpha) signaling pathway - cell viability counter screen (AID 743074; calls by dose curve; also: nearly all actives have a fitted effect of over 45% in size; also: potency is read from the fitted curve at half-maximal effect)
[5] = target: Estrogen receptor (Homo sapiens) (UniProt P03372); assay: qHTS assay to identify small molecule agonists of the estrogen receptor alpha (ER-alpha) signaling pathway (AID 743075; calls by dose curve)
[6] = target: Estrogen receptor (Homo sapiens) (UniProt P03372); assay: qHTS assay to identify small molecule agonists of the estrogen receptor alpha (ER-alpha) signaling pathway using the BG1 cell line (AID 743079); details: BG1Luc4E2 cells, ERE-luciferase agonist, 22 h; also: nearly all actives have a fitted effect of over 20% in size
[7] = qHTS assay to identify small molecule antagonists of the estrogen receptor alpha (ER-alpha) signaling pathway using the BG1 cell line (AID 743080; calls by dose curve;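 also: BG1 cells stimulated with 17beta-estradiol alongside compound; nearly all actives have a fitted effect of over 25% in size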)
Procedure, shortened: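 After 5 days in phenol-red-free 10% charcoal-stripped FBS medium, BG1-Luc-4E2 cells were seeded, left 24 h at 37 C, co-treated with compounds and 17beta-estradiol for 21.5 h, then assayed for viability and luciferase.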

Aromatase (Homo sapiens) = Aromatase (Homo sapiens) (UniProt P11511); assay: qHTS assay to identify aromatase inhibitors (AID 743083); also: nearly all actives have a fitted effect of over 55% in size; also: potency is read from the fitted curve at half-maximal effect
[8] = qHTS assay to identify aromatase inhibitors - cell viability counter screen (AID 743084);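 also: cells stimulated with testosterone during compound exposure; nearly all actives have a fitted effect of over 55% in size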
[9] = qHTS assay to identify small molecule antagonists of the estrogen receptor alpha (ER-alpha) signaling pathway using the BG1 cell line - cell viability counter screen (AID 743081);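 also: compound given together with 17beta-estradiol as the ER stimulus; nearly all actives have a fitted effect of over 45% in size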
% is scaled to controls: 0 for no effect and ±100 for the full control effect.

Sequence of Aromatase (Homo sapiens) (P11511 whole entry, looked up): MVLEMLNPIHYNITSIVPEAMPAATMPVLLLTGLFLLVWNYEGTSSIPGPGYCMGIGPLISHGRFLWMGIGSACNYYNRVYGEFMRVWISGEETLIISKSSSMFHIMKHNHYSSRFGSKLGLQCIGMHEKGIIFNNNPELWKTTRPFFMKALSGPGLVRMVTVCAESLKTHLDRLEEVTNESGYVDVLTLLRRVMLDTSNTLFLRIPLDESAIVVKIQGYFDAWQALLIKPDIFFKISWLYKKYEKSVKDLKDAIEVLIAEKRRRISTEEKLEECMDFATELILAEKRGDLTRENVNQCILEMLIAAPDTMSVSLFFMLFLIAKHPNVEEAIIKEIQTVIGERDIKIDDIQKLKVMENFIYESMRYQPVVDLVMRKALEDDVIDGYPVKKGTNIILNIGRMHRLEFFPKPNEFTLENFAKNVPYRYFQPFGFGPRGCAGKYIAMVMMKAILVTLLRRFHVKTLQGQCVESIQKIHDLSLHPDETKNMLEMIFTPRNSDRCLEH
Sequence of Estrogen receptor (Homo sapiens) (P03372 whole entry, looked up): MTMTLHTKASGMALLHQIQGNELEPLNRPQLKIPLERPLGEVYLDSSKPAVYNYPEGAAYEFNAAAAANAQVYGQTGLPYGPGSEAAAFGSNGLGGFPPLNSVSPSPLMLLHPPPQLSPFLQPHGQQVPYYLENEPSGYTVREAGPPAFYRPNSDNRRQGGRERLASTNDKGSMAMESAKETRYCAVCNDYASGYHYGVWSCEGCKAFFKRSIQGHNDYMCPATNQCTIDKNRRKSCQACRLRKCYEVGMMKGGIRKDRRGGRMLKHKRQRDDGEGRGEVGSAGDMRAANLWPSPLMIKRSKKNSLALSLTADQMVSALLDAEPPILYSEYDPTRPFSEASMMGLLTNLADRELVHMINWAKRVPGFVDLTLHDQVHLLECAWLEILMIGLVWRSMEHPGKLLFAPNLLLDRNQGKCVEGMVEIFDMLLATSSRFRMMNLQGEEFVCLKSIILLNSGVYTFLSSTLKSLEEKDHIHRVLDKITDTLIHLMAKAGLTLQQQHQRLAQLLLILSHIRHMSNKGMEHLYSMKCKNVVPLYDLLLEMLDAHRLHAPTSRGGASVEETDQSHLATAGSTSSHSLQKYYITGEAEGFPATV

CCC1(c2ccccc2)CCC(=O)NC1=O (stereo not drawn)
inactive: Potency [1] | Potency [2] | Potency [3] | Potency [4] | Potency [5] | activation ([6]; at 70.3 µM (top of the series)) 2.78% | Potency [7] | Potency (Aromatase (Homo sapiens)) | Potency [8]

CC(C)(C)c1cc(O)ccc1O
inactive and 26.6 µM (active): Potency (Aromatase (Homo sapiens))
inactive: Potency [2] | Potency [3] | Potency [5] | Potency [7] | Potency [9] | Potency [8]
inactive and 26.8 µM (active): Potency [4]
active: Potency [1] 6.68 µM and 61.1 µM and 38.6 µM

Cl/C=C/CCl
inactive: Potency [1] | Potency [2] | Potency [4] | Potency [9] | Potency (Aromatase (Homo sapiens)) | Potency [8]

C=CCCC#N
inactive: Potency [1] | Potency [2] | Potency [4] | Potency [5] | activation ([6]; at 70.3 µM (top of the series)) -1.77% | Potency [7] | Potency [9] | Potency (Aromatase (Homo sapiens)) | Potency [8]

CCC1(c2ccccc2)C(=O)N(COC)C(=O)N(COC)C1=O
inactive: Potency [1] | Potency [2] | Potency [4] | Potency [9] | Potency (Aromatase (Homo sapiens)) | Potency [8]

O=c1[nH]c2ccccc2o1
inactive: Potency [1] | Potency [2] | Potency [4] | Potency [9] | Potency (Aromatase (Homo sapiens)) | Potency [8]

NCC1(CC(=O)O)CCCCC1
inactive: Potency [1] | Potency [2] | Potency [4] | Potency [9] | Potency (Aromatase (Homo sapiens)) | Potency [8]

CC1=C2[C@H]3OC(=O)[C@@H](C)[C@@H]3CC[C@@]2(C)C=CC1=O
inactive: Potency [1] | Potency [2] | Potency [4] | Potency [9] | Potency (Aromatase (Homo sapiens)) | Potency [8]

CCCC(C)(COC(N)=O)COC(N)=O
inactive: Potency [1] | Potency [2] | Potency [4] | Potency [9] | Potency (Aromatase (Homo sapiens)) | Potency [8]

CCC(=O)c1ccc(Cl)cc1
inactive: Potency [1] | Potency [2] | Potency [4] | Potency [9] | Potency (Aromatase (Homo sapiens)) | Potency [8]

CCOP(=S)(OCC)Oc1ccc(Cl)cc1Cl
inactive: Potency [1] | Potency [2] | Potency [4] | Potency [5] | Potency [7] | Potency [9] | Potency (Aromatase (Homo sapiens)) | Potency [8]

C=CCN1CC[C@]23CCCC[C@H]2[C@H]1Cc1ccc(O)cc13
inactive: Potency [2] | Potency [4] | Potency [9] | Potency (Aromatase (Homo sapiens)) | Potency [8]
active: Potency [1] 29.8 µM

CC[C@@H](CO)NC(=O)[C@@H]1C=C2c3cccc4[nH]cc(c34)C[C@H]2N(C)C1
inactive: Potency [1] | Potency [2] | Potency [4] | Potency [5] | activation ([6]; at 70.3 µM (top of the series)) 2.56% | Potency [7] | Potency [9] | Potency (Aromatase (Homo sapiens)) | Potency [8]

ClCCCCl
inactive: Potency [1] | Potency [2] | Potency [4] | Potency [9] | Potency (Aromatase (Homo sapiens)) | Potency [8]

CNC(=O)Oc1cc(C)c(N(C)C)c(C)c1
inactive: Potency [1] | Potency [2] | Potency [4] | Potency [9] | Potency (Aromatase (Homo sapiens)) | Potency [8]

CC(C)(C)C(=O)C(Cl)Cl
inactive: Potency [1] | Potency [2] | Potency [4] | Potency [9]

CCOC(=O)COc1ccc(Cl)cc1Cl
inactive: Potency [1] | Potency [2] | Potency [4] | Potency [9]

CC(C)(C)C(=O)Cl
inactive: Potency [1] | Potency [2] | Potency [4] | Potency [5] | activation ([6]; at 95 µM (top of the series)) -4.71% | Potency [7] | Potency [9] | Potency (Aromatase (Homo sapiens)) | Potency [8]

CCCC(C)C1(CC)C(=O)N=C(S)NC1=O (stereo not drawn)
inactive: Potency [1] | Potency [2] | Potency [4] | Potency [9] | Potency (Aromatase (Homo sapiens)) | Potency [8]

CCN(CCO)CCn1c(Cc2ccccc2)nc2c1c(=O)n(C)c(=O)n2C
inactive: Potency [1] | Potency [2] | Potency [4] | Potency [5] | activation ([6]; at 70.3 µM (top of the series)) 6.52% | Potency [7] | Potency (Aromatase (Homo sapiens)) | Potency [8]

CC(C)NCC(O)c1ccc([N+](=O)[O-])cc1 (stereo not drawn)
inactive: Potency [1] | Potency [2] | Potency [4] | Potency [9] | Potency (Aromatase (Homo sapiens)) | Potency [8]

COC(=O)[C@@H](N)CCCN/C(N)=N/[N+](=O)[O-]
inactive: Potency [1] | Potency [2] | Potency [4] | Potency [9] | Potency (Aromatase (Homo sapiens)) | Potency [8]

Brc1c(Br)c(Br)c(Br)c(Br)c1Br
inactive: activity, negative = inhibition [1] 36% [at 8.44 µM] | activation [2] -0.0085% [at 8.08 µM] | activity, negative = cytotoxicity [4] -1.91% [at 6.72 µM] | activation [5] 2.61% [at 6.71 µM] | activation ([6]; at 8.47 µM (top of the series)) 1.05% | activity change, negative = inhibition [7] 17.5% [at 8.47 µM] | activity change, negative = cytotoxicity [9] 9.59% [at 8.47 µM] | activity, negative = inhibition (Aromatase (Homo sapiens)) 14.6% [at 8.47 µM] | activity change, negative = cytotoxicity [8] -1.05% [at 8.47 µM]

C=CC(=O)OCCN(C)C
inactive: Potency [1] | Potency [2] | Potency [4] | Potency [9] | Potency (Aromatase (Homo sapiens)) | Potency [8]

CC(=NC#N)N(C)Cc1ccc(Cl)nc1
inactive: Potency [1] | Potency [2] | Potency [4] | Potency [9] | Potency (Aromatase (Homo sapiens)) | Potency [8]

C[C@@H](N)[C@@H](O)c1ccccc1
inactive: Potency [1] | Potency [2] | Potency [4] | Potency [9] | Potency (Aromatase (Homo sapiens)) | Potency [8]

Cc1ccc(-c2nc3ccc(C)cn3c2CC(=O)N(C)C)cc1
inactive: Potency [1] | Potency [2] | Potency [4] | Potency [5] | activation ([6]; at 70.3 µM (top of the series)) 15.6% | Potency [7] | Potency [9] | Potency (Aromatase (Homo sapiens)) | Potency [8]

[O-][Br+2]([O-])O
inactive: Potency [1] | Potency [2] | Potency [4] | Potency [5] | activation ([6]; at 70.3 µM (top of the series)) 1.35% | Potency [7] | Potency [9] | Potency (Aromatase (Homo sapiens)) | Potency [8]

CCCCCCC1CCOC1=O (stereo not drawn)
inactive: Potency [1] | Potency [2] | Potency [4] | Potency [9] | Potency (Aromatase (Homo sapiens)) | Potency [8]

O=C(O)CBr
inactive: Potency [1] | Potency [2] | Potency [4] | Potency [9] | Potency (Aromatase (Homo sapiens)) | Potency [8]

BrCCc1ccccc1
inactive: Potency [1] | Potency [2] | Potency [4] | Potency [9] | Potency (Aromatase (Homo sapiens)) | Potency [8]

O=[N+]([O-])c1cccc(CCl)c1
inactive: Potency [1] | Potency [2] | Potency [4] | Potency [9]

O=C(O)C(Cl)Br (stereo not drawn)
inactive: Potency [1] | Potency [2] | Potency [4] | Potency [9] | Potency (Aromatase (Homo sapiens)) | Potency [8]

CC1NCCOC1c1ccccc1 (stereo not drawn)
inactive: Potency [1] | Potency [2] | Potency [4] | Potency [5] | activation ([6]; at 70.3 µM (top of the series)) 12.2% | Potency [7] | Potency [9] | Potency (Aromatase (Homo sapiens)) | Potency [8]

O=C/C=C/c1ccco1
inactive: Potency [1] | Potency [2] | Potency [4] | Potency [5] | activation ([6]; at 70.3 µM (top of the series)) 10.7% | Potency [7] | Potency [9] | Potency (Aromatase (Homo sapiens)) | Potency [8]

CON(C)C(=O)Nc1ccc(Br)cc1
inactive: Potency [1] | Potency [2] | Potency [4] | Potency [9] | Potency (Aromatase (Homo sapiens)) | Potency [8]

CC(Cl)(Cl)Cl
inactive: Potency [1] | Potency [2] | Potency [4] | Potency [9] | Potency (Aromatase (Homo sapiens)) | Potency [8]

[P]#[In]
inactive: Potency [1] | Potency [2] | Potency [4] | Potency [9] | Potency (Aromatase (Homo sapiens)) | Potency [8]

NNC(N)=O
inactive: Potency [1] | Potency [2] | Potency [4] | Potency [5] | activation ([6]; at 95 µM (top of the series)) -3.44% | Potency [7] | Potency [9] | Potency (Aromatase (Homo sapiens)) | Potency [8]

CCCCS(=O)(=O)Cl
inactive: Potency [1] | Potency [2] | Potency [4] | Potency [9] | Potency (Aromatase (Homo sapiens)) | Potency [8]

CN(C)C1CCCCC1
inactive: Potency [1] | Potency [2] | Potency [4] | Potency [5] | Potency [7] | Potency [9] | Potency (Aromatase (Homo sapiens)) | Potency [8]

CCC1(c2cccc(O)c2)CCCCN(C)C1 (stereo not drawn)
inactive: Potency [1] | Potency [2] | Potency [4] | Potency (Aromatase (Homo sapiens)) | Potency [8]

ClCC1CO1 (stereo not drawn)
inactive: Potency [2] | Potency [3] | Potency [4] | Potency [5] | activation ([6]; at 70.3 µM (top of the series)) -1.3% and 13.9% | Potency [7] | Potency [9] | Potency (Aromatase (Homo sapiens)) | Potency [8]
